High-throughput results as filed in PubChem BioAssay.
The sample as a whole holds a higher share of hits than the screen did.
Pf Dd2 inh: blocks in vitro growth of P. falciparum Dd2. 4.3% of 120,000 active. Potency, µM (doses to about 28.9 µM), without a hit: at the highest dose activity, negative = inhibition, most hits filed as inhibitors. P. falciparum Dd2 growth, SYBR Green, 72 h; active = well fitted inhibition curve with a large enough effect;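 note: plate controls were DMSO vehicle for no effect and reference drug for full effect; nearly all actives have a fitted effect of over 65% in size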
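Readout: SYBR Green fluorescence, 485 nm excitation, 535 nm emission, after ~16 h lysis at 37C. Before that, Dd2-infected red cells (2.5% hematocrit) grew 72 h with compound, 29 uM top final concentration.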
Numbers without * were called inactive; [ ] = another dose, or the depositor's remark. Potency is the fitted concentration of half-maximal effect.

For COc1cccc(CC(=O)N2CCCCCCNC(=O)CC2)c1 the results were Pf Dd2 inh -14.6%.
Screening O=C1COc2ccc(NCc3cccs3)nc2CN1Cc1ccc(C(F)(F)F)cc1 returned Pf Dd2 inh -24.5%[44.1 µM].
For O=C(CSc1nc2cc(C(=O)NC3CCCC3)ccc2c(=O)n1CC1CCCO1)c1cccc(Cl)c1 (configuration not stated) the results were Pf Dd2 inh 10µM*.
`Cc1ccc(C)c(S(=O)(=O)N2CCCC(Cn3c(C)nc4cccnc43)C2)c1` (configuration not stated) gave Pf Dd2 inh -46.8%.
For CCOc1ccc(Nc2nc(C)c(NC(=O)c3ccc(C)cc3)c(Nc3ccc(OCC)cc3)n2)cc1 the results were Pf Dd2 inh -11.5%.
`Cc1cc(C(=O)NCC2Cn3cccc3C(=O)N2Cc2ccccc2)n(C)n1` (configuration not stated) gave Pf Dd2 inh 35.4%.
Screening Cn1ccn2ncc(C(=O)NC3CC(c4nnc(CO)n4C4CC4)C3)c12 (configuration not stated) returned Pf Dd2 inh inactive.
Screening OC[C@H]1CCN(Cc2cn(-c3ccccc3)nc2-c2ccncc2)C[C@@H]1O returned Pf Dd2 inh -29.6%.
For Cc1ccc(-c2nnc(C3CN(C(=O)CC4CCCCC4)CC34CCOCC4)o2)cc1 (configuration not stated) the results were Pf Dd2 inh inactive.
CC(=O)N1Cc2ccccc2NC(=O)C12CCNC2 (configuration not stated) was read as Pf Dd2 inh 17.9%[44.1 µM].
Screening CC(C)CCNC(=O)Cn1c(-c2cccs2)cc2cc(F)ccc21 returned Pf Dd2 inh 4.47µM*.
Screening COc1ccc(-c2noc(-c3nnn(-c4ccc(C(C)C)cc4)c3C)n2)cc1OC returned Pf Dd2 inh 8.91µM*.
`CCn1ccc(C(=O)N2CCC(Cc3ccc(C(=O)N4CCOCC4)cc3)CC2)n1` gave Pf Dd2 inh 11.9%.
CNC(=O)c1cnc2c(c1)N(Cc1ccccc1)CCC2 was read as Pf Dd2 inh 2.2%[44.1 µM].
`CC(=O)N[C@H]1CCN(C(=O)C[C@@H]2[C@H](O)CC[C@@H]3[C@]4(C)CO[C@@H](CNC(=O)c5cc(C)on5)O[C@@H]4CC[C@]32C)C1` gave Pf Dd2 inh -5.3%.
Screening NC(=O)CN1CCCC(c2nc(-c3cn4ccccc4n3)no2)C1 (configuration not stated) returned Pf Dd2 inh -16.8%.
`Cc1ccc(C(=O)N2CC[C@H](N3CCOCC3)[C@H](CCCO)C2)cc1Cl` gave Pf Dd2 inh -9.8%.
For Cc1cc(C)cc(NC(=O)Cn2cc(C(=O)c3ccncc3)c(=O)c3cc(C)c(C)cc32)c1 the results were Pf Dd2 inh -24.0%.
O=C(Nc1cccc(F)c1)[C@@H]1C[C@@H](c2ccc(F)cc2)N([S+](=O)([O-])c2cccnc2)C1 was read as Pf Dd2 inh inactive.
For CN(Cc1ccccc1C(F)(F)F)Cc1cccc2ccccc12 the results were Pf Dd2 inh inactive.
Cc1ccccc1Nc1c(-c2ccc(Br)cc2O)nc2sccn12 was read as Pf Dd2 inh 2.51µM*.
`CCN(CC)C(=O)c1ccccc1NC(=O)c1cccc(S(=O)(=O)N2CCC(C)CC2)c1` gave Pf Dd2 inh 51.7%[5.79 µM].
O=C(NCc1ccccc1)C1CCN(c2ncnc3c2nc2n3CCCCC2)CC1 was read as Pf Dd2 inh 22.1%.
CN(C)C(=O)c1n[nH]c2c1CN(C(=O)c1cc(F)cc(F)c1)CC2 was read as Pf Dd2 inh inactive.
For COc1ccc(Cl)cc1-c1ccc2c(c1)C(=O)N1C[C@@H](NS(=O)(=O)c3ccc(F)cc3)C[C@H]1C(=O)N2 the results were Pf Dd2 inh 7.08µM*.
`CC(C)(C)c1coc([C@@H]2COCCN2Cc2cnc3ccccc3c2)n1` gave Pf Dd2 inh -12.5%[44.1 µM].
`CS(=O)(=O)N1CCCCC1c1nc(CCOCC2CCCC2)no1` (configuration not stated) gave Pf Dd2 inh inactive.
Screening CCn1nccc1C(=O)NCCn1ccn2nc(-c3ccc(C)c(C)c3)cc2c1=O returned Pf Dd2 inh 7.94µM*.
Screening CN(Cc1cc(-c2ccncc2)no1)C(=O)CCc1cc2n(n1)CCCNC2 returned Pf Dd2 inh 1.8%.
For CCC(=O)N1CCN(C2CCN(CCOC)C2=O)CC1 (configuration not stated) the results were Pf Dd2 inh -6.3%.
For O=c1cc(-c2ccccn2)oc2c(NCc3ccccc3)nccc12 the results were Pf Dd2 inh -14.0%[44.1 µM].
For Cc1oc2ccc(O)c(CN3CCN(Cc4ccccc4)CC3)c2c1C(=O)Nc1cccc(Cl)c1C the results were Pf Dd2 inh 0.562µM*.
COC(=O)C1=C(C)N(Cc2ccccc2F)C(=O)CC1c1ccc(F)cc1F (configuration not stated) was read as Pf Dd2 inh inactive.
O=C1[C@@H]2C[C@@H](CN2Cc2ccnc3ccccc23)Oc2ccccc2N1CC1CC1 was read as Pf Dd2 inh -13.0%[44.1 µM].
Screening COc1ccc(N2CCN(C3CCCN(CC(N)=O)C3)CC2)cc1 (configuration not stated) returned Pf Dd2 inh -13.1%.
`CCCCN(C)C(=O)Cn1ccn2nc(-c3ccc(F)cc3)c(CO)c2c1=O` gave Pf Dd2 inh -8.9%.
Screening Cc1cccc(Cl)c1NC(=O)N1CCC2(CCCN(C(C)C)C2=O)C1 (configuration not stated) returned Pf Dd2 inh -4.8%.
Cn1c(C(=O)N2CCC(C(=O)NCCc3ccc(S(N)(=O)=O)cc3)CC2)cc2sccc21 was read as Pf Dd2 inh 0.8%.
CCOc1ccc(NC(=O)Cn2c(N3CCN(c4ccccc4)CC3)nc(C)cc2=O)cc1 was read as Pf Dd2 inh inactive.
Cc1cnc(C(=O)N2CCC(c3noc(-c4ccncc4)n3)C2)cn1 (configuration not stated) was read as Pf Dd2 inh inactive[5.79 µM].
`C[C@@H]1CCC[C@H](C)N1CC(=O)N1CCn2nc(Cc3ccccc3)cc2C1` gave Pf Dd2 inh 11.2µM*.
For CCNC(=O)c1c(C)oc2c1CN(Cc1ccc(Br)o1)CC2 the results were Pf Dd2 inh 7.94µM*.
Screening CCn1ccc(C(=O)N2CCCCCCNC(=O)[C@@H]3C[C@@H](c4nc(Cc5ccccc5)no4)C[C@@H]32)n1 returned Pf Dd2 inh -4.7%.
`CCOC(=O)c1ccc(N2C(=O)c3n[nH]c(-c4cccs4)c3C2c2cccc(O)c2)cc1` (configuration not stated) gave Pf Dd2 inh -18.4%.
CSc1ccc(/C=C/c2nc3ccccc3n2S(=O)(=O)c2cccc(Cl)c2)cc1 was read as Pf Dd2 inh inactive.
CCOc1ccc(C2NC(=O)N(CC(=O)NC3CCCC3)C3=C2C(=O)OC3)cc1 (configuration not stated) was read as Pf Dd2 inh -25.2%.
COc1ccc(-c2cc3c(=O)n(CCNC(=O)c4ccc5c(c4)OCO5)ccn3n2)cc1 was read as Pf Dd2 inh inactive.
Cc1ccccc1Cn1c2ccccc2c2cnn(CC(=O)N3CCC(C)CC3)c(=O)c21 was read as Pf Dd2 inh inactive.
CC(C)NC(=O)N1CCCCCCNC(=O)[C@@H]2CCCC[C@@H]21 was read as Pf Dd2 inh 0.8%.
COc1ccc2sc(N(Cc3cccnc3)C(=O)c3ccc4c(c3)OCCO4)nc2c1 was read as Pf Dd2 inh 7.08µM*.
COc1ccc(CC(=O)NCc2ccc3c(c2)CCN3C(=O)c2ccccc2)cc1OC was read as Pf Dd2 inh 15.7%.
